# CYP2C9 inhib: blocks human cytochrome P450 2C9. P11712. inhibition, % at 5 µM. CYP2C9 Supersomes, luciferin-H conversion, luminescence. actives 20% (n = 96,000);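 active = blocking of liver enzyme CYP2C9 beyond about 50% at 5 µM, limit read from the data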
# Target sequence (P11712 whole entry, looked up): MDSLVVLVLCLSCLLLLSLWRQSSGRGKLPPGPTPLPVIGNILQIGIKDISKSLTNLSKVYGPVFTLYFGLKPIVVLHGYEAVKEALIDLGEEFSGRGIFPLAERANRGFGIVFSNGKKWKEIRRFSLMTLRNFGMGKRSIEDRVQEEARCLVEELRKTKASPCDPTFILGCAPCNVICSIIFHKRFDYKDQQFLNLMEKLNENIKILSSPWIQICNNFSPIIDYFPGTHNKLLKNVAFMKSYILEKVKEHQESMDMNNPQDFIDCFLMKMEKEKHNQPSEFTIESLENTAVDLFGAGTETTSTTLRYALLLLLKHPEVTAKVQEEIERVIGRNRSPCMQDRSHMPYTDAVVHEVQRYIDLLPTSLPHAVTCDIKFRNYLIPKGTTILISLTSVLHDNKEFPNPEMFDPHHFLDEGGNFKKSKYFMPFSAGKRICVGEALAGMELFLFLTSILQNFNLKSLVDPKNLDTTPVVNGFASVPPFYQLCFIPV
# CYP2C19 inhib: blocks human cytochrome P450 2C19; P33261; CYP2C19 Supersomes, luciferin-H EGE luminescence, 30 min; inhibition, % at 5 µM; actives 21% (n = 96,000);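 active = CYP2C19 inhibition above a set limit at 5 µM in the primary screen, cut at about 50% in these data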;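 also: plate controls were negative control wells for no effect and 2.5 mM tranylcypromine positive control for full effect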
# PostGolgi ctrl: growth of the yeast control strain, post-Golgi counter-screen; efflux-deficient yeast background strain, growth absorbance A615, 16 h; inhibition, % at 10 µM; actives 5% (n = 98,000); AID 738
# PostGolgi yeast: growth inhibition of a yeast mutant, post-Golgi transport screen | actives 0.9% (n = 98,000) | inhibition, % at 10 µM | AID 739 | post-Golgi transport phenotypic cell assay;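 also: yeast cells grown in 1536-well plates; yeast grown about 18 h at 30C before absorbance read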
# CYP2C9 act: increases human cytochrome P450 2C9 activity | P11712 | recombinant CYP2C9, luciferin-H conversion, luminescence; stronger effect = higher value; factor 1 = untreated enzyme, 0 = blocked | activation factor at 5 µM | actives 1.4% (n = 96,000) | AID 1024;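 active = activation factor of 2 or more for CYP2C9 at a 5 µM dose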;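 also: 0 = sulfaphenazole-blocked wells and 1 = vehicle-only wells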
# CYP2C19 activ: cytochrome P450 2C19 (human) activation; 96,000 tested, under 10 active; P33261; activation factor at 5 µM; AID 1025; recombinant CYP2C19, luciferin-H EGE luminescence; stronger effect = higher value; 0 = fully inhibited enzyme, 1 = untreated enzyme;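 active = activation factor of at least 2 at 5 µM in the primary screen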;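 also: 0 = wells with 2.5 mM tranylcypromine and 1 = vehicle-only wells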
# Numbers without * were called inactive; / = no result shown. The list is not random: actives were taken first. Their share in the collection is about 32%. Rule as the data show it, unless noted: active = inhibition above about 30%; inactive = the rest.
SMILES,CYP2C9 inhib,CYP2C19 inhib,PostGolgi ctrl,PostGolgi yeast,CYP2C9 act,CYP2C19 activ
O=S(=O)(/N=C(/Nc1cccc2ccccc12)c1ccccc1)c1cccs1,84*,90*,24,21,0.2,0.1
CCc1c(C)nc(Nc2nc(C)c3ccc(OC)cc3n2)[nH]c1=O,2,5,14,5,1,0.9
O=C(CSc1nnnn1-c1cccc2c1CCCC2)N1CCOCC1,-119,20,9,-1,2.2*,0.8
Cc1cccc(Sc2nc(-c3ccccc3)ccc2C#N)c1,21,12,-5,-5,0.8,0.9
CCC(C)c1ccc(NC(=S)NCc2cccs2)cc1 (stereo not given),33,58*,7,-10,0.7,0.4
CN(C(=O)c1ccccc1)c1nc2ccccc2s1,26,33,18,1,0.7,0.7
COc1ccc(NC(=O)C2(N(CC(C)C)C(=O)Cn3nnnc3N)CCCCC2)cc1,4,0,7,-3,1,1
CCN=C1SC(CC(=O)NCCc2ccc(OC)cc2)C(=O)N1CC (stereo not given),51*,48,4,14,0.5,0.5
COc1ccc(CCNC(=O)CCn2c(=O)[nH]c3cc(OC)c(OC)cc3c2=O)cc1OC,/,/,14,-7,/,/
Fc1ccc(CNc2ccc(CNc3ncn[nH]3)cc2)cc1,33,64*,6,5,0.7,0.4
CC(=O)Nc1ccc(NC(=O)C2CC(=O)N=C(N)S2)cc1 (stereo not given),1,-2,7,-2,1,1
COc1ccc(OCCSc2nc3ccccc3n2CC(=O)O)cc1,-20,-16,2,14,1.2,1.2
CCOC(=O)C1CCCN(C(=O)c2cnn3c(C(F)F)cc(-c4ccc(C)cc4)nc23)C1 (stereo not given),73*,28,10,-3,0.3,0.7
COC(=O)c1sc(NC(=O)COc2ccccc2OC)nc1C,67*,30,1,4,0.3,0.7
CC(C)(C)NC(=O)NC(=O)COc1ccccn1,-27,-18,4,-1,1.3,1.2
Cc1ccccc1OC1C(=O)N(Cc2ccc3c(c2)OCO3)C1c1sccc1C (stereo not given),82*,74*,9,-1,0.2,0.3
COC(=O)c1scc(C)c1NC(=O)C1CCCCC1,3,1,8,1,1,1
CC1CN(S(=O)(=O)c2cccc(C(=O)OCc3cc(=O)oc4cc(O)ccc34)c2)CC(C)O1 (stereo not given),83*,69*,5,16,0.2,0.3
CC(c1nnnn1C(C)(C)C)N(Cc1cccnc1)Cc1ccccc1Cl (stereo not given),57*,99*,32*,17,0.4,0
COc1ccc2cc3cc(C(=O)Nc4ccc5c(c4)OCCO5)oc3nc2c1,34,46,5,-4,0.7,0.5
COCc1cc(C)nc2sc3c(=O)n(Cc4ccco4)nnc3c12,17,2,2,-4,0.8,1
COc1ccc(OCC(=O)Nc2ccccc2OC)cc1,2,63*,0,4,1,0.4
CC1Cc2ccccc2N1C(=O)Cc1cccs1 (stereo not given),-6,29,8,15,1.1,0.7
N#Cc1nc(Cc2cccc3ccccc23)oc1NCc1ccco1,40,43,17,0,0.6,0.6
COc1ccc(C(=O)CSc2nnc(CNc3ccc(C)cc3C)o2)cc1,-7,-1,18,-5,1.1,1
SMILES,CYP2C9 inhib,CYP2C19 inhib,PostGolgi ctrl,PostGolgi yeast,CYP2C9 act,CYP2C19 activ
CCOc1cc(CNc2ccc(N(C)C)cc2)cc(Br)c1OCC(=O)NC(C)(C)C,96*,96*,14,-14,0,0
O=c1c2cn[nH]c2nc(SCc2ccc3c(c2)OCCO3)n1-c1ccccc1,88*,90*,16,-3,0.1,0.1
O=C(COc1ccccc1)N1CCN(C(=O)c2cccs2)CC1,16,29,8,4,0.8,0.7
CCOC(=O)N1CCN(C(=O)C2CCN(S(=O)(=O)c3c(C)cc(C)cc3C)CC2)CC1,-241,22,11,1,3.4*,0.8
COc1ccc(-c2noc(CCCC(=O)NCCc3ccccc3)n2)cc1OC,48,47,17,7,0.5,0.5
Nc1cccc(C(=O)Nc2ccco2)c1,79*,98*,1,-1,0.2,0
Cc1cc(NC(=O)CSc2nc3ccc(Cl)cc3[nH]2)no1,62*,40,14,4,0.4,0.6
Nc1ncnc2nc(SCc3ccc(Cl)cc3Cl)[nH]c12,59*,67*,18,-5,0.4,0.3
CC(C)C(C(=O)Nc1ccc2c(c1)OCO2)N1C(=O)c2ccccc2C1=O (stereo not given),52*,49,4,-1,0.5,0.5
CN1C(=O)CC(N2CCC(c3nc4ccccc4s3)CC2)C1=O (stereo not given),/,/,0,8,/,/
CCN(CC)CC(=O)Nc1c(C)cc(C)cc1C,/,/,1,1,/,/
COc1cccc(NC(=O)CCN2CCN(c3ccccc3F)CC2)c1,33,38,12,0,0.7,0.6
Cc1ccccc1-n1c(SCc2c(C)noc2C)nnc1-c1c[nH]c2ccccc12,8,4,8,-2,0.9,1
CS(=O)(=O)N(CC(=O)O)c1ccc2c(c1)OCO2,-17,15,5,5,1.2,0.9
CCOc1ccc(CNC(=O)C2CCN(S(=O)(=O)N3CCCC3)CC2)cc1OC,2,-6,2,18,1,1.1
CC(C)(Oc1ccc(Cl)cc1)C(=O)Nc1ncccn1,-5,41,9,-14,1,0.6
O=C(COc1ccccc1)Nc1ccc(CSc2ccccc2)cc1,-3,-3,9,-1,1,1
CCOC(=O)c1cc2occc2n1CCCN1C(=O)c2ccccc2C1=O,87*,21,8,-3,0.1,0.8
O=C(NC1CCCCC1)C(c1ccc(O)cc1)N(CC1CCCO1)C(=O)C1COc2ccccc2O1 (stereo not given),69*,70*,6,-8,0.3,0.3
O=C(COc1ccccc1)Nc1sc2c(c1C(=O)NCc1cccnc1)CCCC2,96*,7,10,-3,0,0.9
CCc1ccc2nc(SCC(=O)N(CC)CC)c(C#N)cc2c1,22,9,8,-6,0.8,0.9
C=CCn1c(=N)c(C(=O)NCCCOC)cc2c(=O)n3ccccc3nc21,2,2,1,-4,1,1
